The campaign covered roughly 39,000 compounds. About 3,300 (8.5%) were called active. This excerpt belongs to a sample that is enriched for actives.

This passage reports cytotoxicity call results from the antibiotic and cytotoxicity screens of Wong et al. (2023).

This assay relates to HepG2. Kind of assay: cytotoxicity call (relative viability < 0.9). To be noted: 10 µM.
For `C[C@H](CO)N1C[C@H](C)[C@@H](CN(C)C(=O)CN(C)C)Oc2cc(C#Cc3ccccc3)ccc2S1(=O)=O`, the cytotoxicity call is “active”.
For `C[C@H]1CN([C@@H](C)CO)C(=O)Cc2cc(N(C)C)ccc2O[C@@H]1CN(C)S(=O)(=O)c1cn(C)cn1` the value was “inactive”; for `NC(=O)CC[C@H]1CCCNC1`, “inactive”.
In the case of `Cc1cc(-c2ccc(NN=C3C=Cc4c(S(=O)(=O)O)cc(S(=O)(=O)O)c(N)c4C3=O)c(C)c2)ccc1NN=C1C=Cc2c(S(=O)(=O)O)cc(S(=O)(=O)O)c(N)c2C1=O` it was “active”; in that of `C[C@H]1CN([C@@H](C)CO)C(=O)c2cc(NC(=O)Nc3ccc(C(F)(F)F)cc3)ccc2O[C@@H]1CN(C)S(C)(=O)=O`, “inactive”; in that of `C[C@@H]1CCCCO[C@@H](CN(C)C(=O)C2CCCCC2)[C@H](C)CN([C@@H](C)CO)C(=O)c2cc(NC(=O)Nc3ccc(F)cc3)ccc2O1`, “inactive”.
As for `Cc1ccc(S(=O)(=O)Nc2ccc3c(c2)C(=O)N([C@@H](C)CO)C[C@H](C)[C@@H](CN(C)C(=O)Nc2ccc4c(c2)OCO4)OCCCC[C@@H](C)O3)cc1`, the cytotoxicity call is “inactive”.
In the case of `C[C@@H]1CN([C@H](C)CO)S(=O)(=O)c2ccc(/C=C/c3ccccc3)cc2O[C@H]1CN(C)C(=O)Nc1cc(F)ccc1F` it was “inactive”.
As to `C[C@H](CO)N1C[C@H](C)[C@H](CN(C)Cc2ccc(C(F)(F)F)cc2)OCCCC[C@H](C)Oc2ccc(NC(=O)Nc3ccccc3)cc2C1=O`, the cytotoxicity call is “active”.
Regarding `C[C@H]1CCCCO[C@@H](CN(C)C(=O)Nc2cccc3ccccc23)[C@@H](C)CN([C@@H](C)CO)C(=O)c2cc(NS(C)(=O)=O)ccc2O1`, the cytotoxicity call is “inactive”.
On to `C[C@H]1CN([C@@H](C)CO)C(=O)CCCn2cc(nn2)CO[C@H]1CN(C)S(=O)(=O)c1ccccc1C#N`, for which the cytotoxicity call was “inactive”.
For `C[C@@](Cc1ccc(O)c(O)c1)(NN)C(=O)O` the value was “active”.
In the case of `C[C@@H]1CN([C@@H](C)CO)C(=O)c2cc(NS(=O)(=O)c3ccc(F)cc3)ccc2O[C@@H](C)CCCCO[C@@H]1CN(C)C(=O)Cc1ccccc1` it was “inactive”; in that of `CC(C)NC(=O)N(C)C[C@H]1Oc2ccc(NC(=O)CCC(F)(F)F)cc2CC(=O)N([C@H](C)CO)C[C@H]1C`, “inactive”; in that of `Cc1ccc(S(=O)(=O)N(C)C[C@@H]2Oc3c(NS(=O)(=O)c4ccccc4)cccc3C(=O)N([C@H](C)CO)C[C@@H]2C)cc1`, “inactive”.
With `C[C@@H]1CCCCO[C@@H](CN(C)C(=O)Nc2ccccc2)[C@H](C)CN([C@@H](C)CO)C(=O)c2cc(NC(=O)Nc3ccccc3)ccc2O1`, the cytotoxicity call is “inactive”.
As for `CC(C)C[C@@H]1NC(=O)[C@@H](C(C)C)NC(=O)[C@@H]2CCCN2C(=O)[C@@H](CC(=O)O)NC(=O)[C@@H](Cc2c[nH]c3ccccc23)NC1=O`, the cytotoxicity call was “inactive”.
In the case of `COc1cccc(S(=O)(=O)N(C)C[C@H]2Oc3ncc(C#CC(C)C)cc3C(=O)N([C@H](C)CO)C[C@@H]2C)c1`, the cytotoxicity call was “inactive”.
In the case of `CC(CN1c2ccccc2Sc2ccccc21)N(C)C.Cl` (configuration not stated) it was “active”.
In the case of `C[C@@H]1CN([C@@H](C)CO)C(=O)c2cc(NS(=O)(=O)c3cn(C)cn3)ccc2O[C@H]1CN(C)S(=O)(=O)c1cccs1` it was “active”; in that of `Cc1ccc(S(=O)(=O)Nc2ccc3c(c2)C(=O)N([C@H](C)CO)C[C@H](C)[C@@H](CN(C)Cc2ccc4c(c2)OCO4)OCCCC[C@H](C)O3)cc1`, “inactive”; in that of `C[C@H](CO)N1C[C@H](C)[C@@H](CN(C)Cc2ccc3c(c2)OCO3)OCCCC[C@H](C)Oc2ccc(NC(=O)Nc3cccc4ccccc34)cc2C1=O`, “inactive”.
As to `Cc1ccccc1-c1ccc2c(c1)O[C@@H](CN(C)C(=O)Nc1ccc(C(F)(F)F)cc1)[C@H](C)CN([C@H](C)CO)S2(=O)=O`, the cytotoxicity call was “inactive”.
Consider `C[C@@H]1CN([C@H](C)CO)C(=O)c2cccc(NC(=O)c3cnccn3)c2O[C@@H]1CN(C)Cc1ccc(C(=O)O)cc1`, for which the cytotoxicity call is “inactive”.
Turning to `C[C@@H]1CN([C@@H](C)CO)C(=O)c2cccc(NC(=O)Nc3cccc4ccccc34)c2O[C@H]1CN(C)S(=O)(=O)c1ccc(F)cc1`, the cytotoxicity call is “inactive”.
For `Cc1cc(=O)oc2cc(O)c(O)cc12` the value was “inactive”; for `Cc1noc(C)c1NC(=O)N(C)C[C@@H]1OCCCC[C@H](C)Oc2ccc(NC(=O)c3ccccc3)cc2C(=O)N([C@@H](C)CO)C[C@H]1C`, “inactive”; for `NS(=O)(=O)c1ccc(C(=O)O)cc1` [listing 1 of 2 here], “inactive”.
For `NS(=O)(=O)c1ccc(C(=O)O)cc1` [listing 2 of 2 here] the value was “inactive”; for `COc1ccc(S(=O)(=O)N(C)C[C@@H]2Oc3c(NC(=O)Nc4cccc5ccccc45)cccc3C(=O)N([C@H](C)CO)C[C@H]2C)cc1`, “active”.
Consider `C[C@@H]1CN([C@@H](C)CO)C(=O)c2cc(C#CC3(O)CCCC3)cnc2O[C@@H]1CN(C)S(C)(=O)=O`, for which the cytotoxicity call is “inactive”.
For `C[C@@H]1CN([C@H](C)CO)C(=O)c2cc(NS(=O)(=O)c3ccc(F)cc3)ccc2O[C@H]1CN(C)Cc1ccc(Oc2ccccc2)cc1` the value was “inactive”; for `C[C@@H]1CCCCO[C@H](CN(C)Cc2ccc3c(c2)OCO3)[C@H](C)CN([C@@H](C)CO)C(=O)c2cc(NC(=O)NC3CCCCC3)ccc2O1`, “active”; for `COc1ccc(NC(=O)N2C[C@@H](O)COC[C@H]3O[C@H](CC(=O)NC4Cc5ccccc5C4)CC[C@@H]32)cc1`, “inactive”.
Consider `C[C@@H]1CN([C@H](C)CO)C(=O)c2cc(NC(=O)Nc3cccc4ccccc34)ccc2O[C@@H](C)CCCCO[C@@H]1CN(C)Cc1ccc2c(c1)OCO2`, for which the cytotoxicity call was “active”.
On to `C[C@H]1CN([C@@H](C)CO)C(=O)c2cccc(NS(C)(=O)=O)c2O[C@H]1CN(C)S(=O)(=O)c1cccs1`, for which the cytotoxicity call is “inactive”.
As for `CC(C)NC(=O)N(C)C[C@H]1Oc2c(NS(=O)(=O)c3ccc(F)cc3)cccc2C(=O)N([C@H](C)CO)C[C@H]1C`, the cytotoxicity call is “inactive”.
On to `Cc1ccc(C(=O)Nc2ccc(Oc3cc4cnn(C)c4cc3-c3cn[nH]c3)c(F)c2)c(=O)n1-c1ccc(F)cc1`, for which the cytotoxicity call is “active”.
Take `CCNC(=O)C[C@@H]1C=C[C@@H](NC(=O)C2CCOCC2)[C@@H](CO)O1`: the cytotoxicity call is “inactive”.
In the case of `Cc1ccc(S(=O)(=O)N(C)C[C@H]2OCCCC[C@H](C)Oc3ccc(NC(=O)Cc4ccccc4)cc3C(=O)N([C@@H](C)CO)C[C@H]2C)cc1` it was “inactive”; in that of `C[C@@H]1CN([C@@H](C)CO)C(=O)c2cc(NS(=O)(=O)c3cccs3)ccc2O[C@@H](C)CCCCO[C@@H]1CN(C)S(=O)(=O)c1cn(C)cn1`, “inactive”.
Regarding `NCc1cccc2c1OCCCO2`, the cytotoxicity call was “inactive”.
For the molecule `C[C@H]1CCCCO[C@H](CN(C)C(=O)Nc2cccc3ccccc23)[C@@H](C)CN([C@@H](C)CO)C(=O)c2cc(NS(=O)(=O)c3ccc(F)cc3)ccc2O1`, the cytotoxicity call was “active”.
For `COc1cccc(C#Cc2ccc3c(c2)O[C@H](CN(C)C(=O)c2ccccn2)[C@H](C)CN([C@H](C)CO)S3(=O)=O)c1` the value was “active”.
In the case of `COc1ccc(NC(=O)Nc2cccc3c2O[C@H](CN(C)Cc2ccc(Cl)c(Cl)c2)[C@H](C)CN([C@@H](C)CO)C3=O)cc1` it was “inactive”; in that of `C[C@@H]1CN([C@@H](C)CO)C(=O)c2cccc(NC(=O)CCCCCC(=O)Nc3ccccc3N)c2O[C@H]1CN(C)Cc1ccc(C(F)(F)F)cc1`, “inactive”.
For `COc1ccc2c3c(n(c2c1)C)[C@@H](CO)N(C[C@]13CCN(CC1)C(=O)c1ccccc1F)C(=O)Nc1ccc(cc1)F` the value was “inactive”; for `COc1cccc(S(=O)(=O)N(C)C[C@H]2OCc3cnnn3CCCC(=O)N([C@H](C)CO)C[C@@H]2C)c1`, “inactive”.
For the molecule `Cc1noc(C)c1NC(=O)Nc1ccc2c(c1)CC(=O)N([C@H](C)CO)C[C@H](C)[C@H](CN(C)S(=O)(=O)c1cn(C)cn1)O2`, the cytotoxicity call is “inactive”.
Take `COc1ccc(CN(C)C[C@H]2OCCCC[C@@H](C)Oc3ccc(NC(=O)Nc4ccc5c(c4)OCO5)cc3C(=O)N([C@H](C)CO)C[C@H]2C)cc1`: the cytotoxicity call was “active”.
In the case of `C[C@@H]1CCCCO[C@H](CN(C)C(=O)C2CCCCC2)[C@@H](C)CN([C@@H](C)CO)C(=O)c2cc(NC(=O)Cc3ccccc3)ccc2O1` it was “inactive”; in that of `COc1ccc(S(=O)(=O)N(C)C[C@@H]2OCCCC[C@H](C)Oc3ccc(NC(=O)Nc4c(C)noc4C)cc3C(=O)N([C@@H](C)CO)C[C@@H]2C)cc1`, “inactive”.
For `C[C@@H]1CN([C@H](C)CO)C(=O)Cc2cc(NC(=O)C3CCCCC3)ccc2O[C@H]1CN(C)Cc1ccc(Cl)c(Cl)c1` the value was “inactive”; for `COCC(=O)N(C)C[C@@H]1Oc2cc(-c3ccc(C#N)cc3)ccc2S(=O)(=O)N([C@H](C)CO)C[C@H]1C`, “inactive”.
In the case of `C[C@@H]1CCCCO[C@@H](CN(C)C(=O)c2ccccc2)[C@H](C)CN([C@H](C)CO)C(=O)c2cc(NC(=O)Nc3ccc4c(c3)OCO4)ccc2O1` it was “inactive”; in that of `CCCC(=O)Nc1ccc2c(c1)OC[C@@H](C)N(Cc1ccc(-c3ccccn3)cc1)C[C@@H](C)[C@H](OC)CN(C)C2=O`, “inactive”; in that of `C[C@@H]1CCCCO[C@H](CN(C)Cc2ccc(C(F)(F)F)cc2)[C@H](C)CN([C@@H](C)CO)C(=O)c2cc(NC(=O)Nc3ccccc3)ccc2O1`, “active”.
In the case of `C[C@@H]1CCCCO[C@H](CN(C)Cc2ccc3c(c2)OCO3)[C@H](C)CN([C@@H](C)CO)C(=O)c2cc(NC(=O)Nc3ccc4c(c3)OCO4)ccc2O1`, the cytotoxicity call is “active”.
For `O=C(CCCCCCC(=O)Nc1ccc([C@H]2O[C@@H](CSc3nc4ccccc4o3)C[C@H](c3ccccc3)O2)cc1)NO`, the cytotoxicity call is “active”.
In the case of `C[C@H]1CN([C@@H](C)CO)C(=O)c2cccc(NC(=O)c3ccc(-c4nccs4)cc3)c2O[C@H]1CN(C)Cc1ccc(-c2ccccc2)cc1` it was “inactive”; in that of `Cc1ccc(S(=O)(=O)Nc2ccc3c(c2)C(=O)N([C@H](C)CO)C[C@H](C)[C@H](CN(C)Cc2ccc(Cl)c(Cl)c2)O3)cc1`, “active”; in that of `COc1ccccc1[C@@H](NC(=O)C1CCN(CCc2ccc(Br)cc2)CC1)c1ccccn1`, “inactive”.
For `Cc1noc(C)c1NC(=O)N(C)C[C@@H]1OCCCC[C@H](C)Oc2ccc(NC(=O)Nc3ccc4c(c3)OCO4)cc2C(=O)N([C@H](C)CO)C[C@@H]1C` the value was “inactive”; for `CN(C)CCCN1c2ccccc2CCc2ccc(Cl)cc21.Cl`, “inactive”; for `Cc1noc(C)c1NC(=O)N(C)C[C@@H]1Oc2c(NC(=O)C3CCOCC3)cccc2C(=O)N([C@H](C)CO)C[C@H]1C`, “inactive”.
For `C[C@H](CO)N1C[C@H](C)[C@H](CN(C)S(=O)(=O)c2cn(C)cn2)Oc2ccc(NC(=O)CCCN(C)C)cc2CC1=O` the value was “inactive”.
Regarding `CS(=O)(=O)N1C[C@H]2CN(Cc3ccncc3)C(=O)[C@@H]2C1`, the cytotoxicity call is “inactive”.
For `CCN(CC)C(C)CN1c2ccccc2Sc2ccccc21.Cl` (configuration not stated) the value was “active”.
Consider `C[C@@H]1CN([C@@H](C)CO)C(=O)Cc2cc(NS(=O)(=O)c3ccc(Cl)cc3)ccc2O[C@H]1CN(C)Cc1ccc(C(F)(F)F)cc1`, for which the cytotoxicity call was “inactive”.
For the molecule `Cc1ccc(S(=O)(=O)Nc2ccc3c(c2)C(=O)N([C@H](C)CO)C[C@@H](C)[C@@H](CN(C)C(=O)Nc2ccc4c(c2)OCO4)OCCCC[C@H](C)O3)cc1`, the cytotoxicity call was “inactive”.
Consider `C[C@@H]1CN([C@H](C)CO)C(=O)c2cc(NC(=O)C3CCCCC3)ccc2O[C@@H]1CN(C)Cc1ccc(Oc2ccccc2)cc1`, for which the cytotoxicity call was “active”.
For `Cc1ccc(S(=O)(=O)Nc2ccc3c(c2)C(=O)N([C@H](C)CO)C[C@H](C)[C@H](CN(C)S(=O)(=O)c2ccc(Cl)cc2)OCCCC[C@@H](C)O3)cc1` the value was “inactive”.
For `C[C@@H]1CN([C@H](C)CO)C(=O)Cc2cc(NC(=O)Nc3ccc4c(c3)OCO4)ccc2O[C@H]1CN(C)Cc1ccc(C(=O)Nc2ccccc2N)cc1` the value was “inactive”.
For `C=C1SC(Nc2c(C)cccc2C)=NC12CCCCC2` the value was “active”; for `C[C@@H]1CN([C@@H](C)CO)C(=O)c2cc(NC(=O)Cc3ccccc3)ccc2O[C@@H](C)CCCCO[C@@H]1CN(C)S(=O)(=O)c1cccs1`, “inactive”; for `Cc1noc(C)c1NC(=O)Nc1ccc2c(c1)C(=O)N([C@@H](C)CO)C[C@H](C)[C@@H](CN(C)Cc1ccccc1)OCCCC[C@@H](C)O2`, “inactive”.
For `C[C@@H]1CCCCO[C@@H](CN(C)CC2CCCCC2)[C@H](C)CN([C@@H](C)CO)C(=O)c2cc(NC(=O)Nc3ccccc3)ccc2O1`, the cytotoxicity call was “inactive”.
Regarding `C[C@@H]1CN([C@@H](C)CO)C(=O)c2cc(NC(=O)Nc3ccc(C(F)(F)F)cc3)ccc2O[C@@H]1CN(C)S(C)(=O)=O`, the cytotoxicity call was “inactive”.
For `C[C@H]1CN([C@@H](C)CO)C(=O)c2cc(NC(=O)Nc3ccc(C(F)(F)F)cc3)ccc2O[C@H]1CN(C)C(=O)Nc1cccc2ccccc12`, the cytotoxicity call is “inactive”.
Turning to `C[C@H](CO)N1C[C@H](C)[C@@H](CN(C)C(=O)c2cnccn2)Oc2cc(C#CCC3CCCC3)ccc2S1(=O)=O`, the cytotoxicity call was “active”.
For `C[C@H]1CN([C@@H](C)CO)C(=O)CCCn2nncc2CO[C@@H]1CN(C)C(=O)Nc1ccccc1C(F)(F)F` the value was “inactive”; for `C[C@H](CO)N1C[C@H](C)[C@H](CN(C)Cc2ccc(C(=O)Nc3ccccc3N)cc2)Oc2c(NC(=O)C3CCCCC3)cccc2C1=O`, “inactive”.
